# Screening results from PubChem.
# Pol eta inh – DNA polymerase eta (human) inhibition. Q9Y253. recombinant Pol eta, fluorescent DNA replication assay. Potency, µM (highest dose often 114 µM), for inactives: top-dose activity change, negative = inhibition, hits mostly inhibitors. 1.2% of 390,000 active; also: % is scaled to controls: 0 for no effect and ±100 for the full control effect
# Target sequence (Q9Y253 whole entry, looked up): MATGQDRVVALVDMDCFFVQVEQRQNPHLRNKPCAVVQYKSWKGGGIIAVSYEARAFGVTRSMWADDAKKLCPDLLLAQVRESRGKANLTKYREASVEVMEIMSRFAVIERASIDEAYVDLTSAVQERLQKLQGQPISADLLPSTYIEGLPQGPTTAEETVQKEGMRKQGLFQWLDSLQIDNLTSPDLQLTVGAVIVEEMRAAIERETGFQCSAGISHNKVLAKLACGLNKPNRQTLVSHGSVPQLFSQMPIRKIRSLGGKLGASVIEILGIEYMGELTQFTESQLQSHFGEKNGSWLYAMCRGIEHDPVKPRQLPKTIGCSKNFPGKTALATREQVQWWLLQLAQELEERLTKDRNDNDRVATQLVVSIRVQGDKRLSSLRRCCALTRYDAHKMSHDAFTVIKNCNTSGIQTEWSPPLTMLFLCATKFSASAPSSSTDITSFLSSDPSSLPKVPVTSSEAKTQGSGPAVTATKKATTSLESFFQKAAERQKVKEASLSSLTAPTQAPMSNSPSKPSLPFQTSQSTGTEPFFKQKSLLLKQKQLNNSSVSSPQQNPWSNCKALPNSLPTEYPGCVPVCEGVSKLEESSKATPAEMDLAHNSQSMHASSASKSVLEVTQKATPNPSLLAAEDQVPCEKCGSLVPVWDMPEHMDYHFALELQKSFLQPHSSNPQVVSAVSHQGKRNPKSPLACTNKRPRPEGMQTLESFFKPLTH
#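 Fluorescent replication assay: 50 nM final substrate added after a 15 min room-temperature compound preincubation with 10 nM enzyme. Signal taken at 0 min and again at 10 min.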
# POLK inh – inhibitors of human DNA polymerase kappa | Q9UBT6 | purified Pol kappa, fluorescent DNA synthesis assay, 10 min | Potency, µM (doses to about 107 µM), for inactives: top-dose activity, negative = inhibition, hits mostly inhibitors | 0.53% of 400,000 active | AID 588579; also: % is scaled to controls: 0 for no effect and ±100 for the full control effect
#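 Readout: fluorescence, taken kinetically at 0 and 10 min. Conditions: 10 nM Pol kappa, 15 min RT compound preincubation, 50 nM substrate final. Controls: enzyme-free buffer wells.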
# Pol iota inh – DNA polymerase iota (human) inhibition; Potency, µM (top dose mostly 115 µM), inactives show at the highest dose activity, negative = inhibition, usual class: inhibitors; Q9UNA4; 1% of 390,000 active; Pol iota fluorescent replication assay, 10 min
#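 Pol iota at 10 nM preincubated 15 min with compounds at room temperature; reaction started with fluorescent substrate, 50 nM final. Fluorescence read kinetically at 0 and 10 min; buffer-only wells as negative control.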
# POLB inh – blocks human DNA polymerase beta activity. P06746. Pol beta primer extension/strand displacement, fluorescence kinetic. Potency, µM (series often up to 114 µM), for inactives: at the top dose activity change, negative = inhibition, most hits filed as inhibitors. 1.3% of 340,000 active; also: % is scaled to controls: 0 for no effect and ±100 for the full control effect
#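 Pol beta (10 nM) and compounds were preincubated 15 min at room temperature, then 50 nM substrate (final) started primer extension/strand displacement. Reads were taken at 0 and 10 min; concentration-response data were fitted to a four-parameter Hill equation.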
# WRN inhibitor – WRN helicase (human) inhibition; WRN helicase unwinding, fluorescent forked duplex, kinetic; 0.46% of 360,000 active; Q14191; Potency, µM (highest dose often 114 µM), for inactives: top-dose activity change, negative = inhibition, actives largely listed as inhibitors; also: % is scaled to controls: 0 for no effect and ±100 for the full control effect; nearly all actives have a fitted effect of over 55% in size
#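 Kinetic red-fluorescence monitoring (525/598 nm) tracks WRN helicase activity after 100 nM fluorophore-quencher forked duplex and 2 mM ATP are added to 20 nM enzyme pretreated 15 min at room temperature with compound.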
# FEN1 inhibitor – human FEN1 inhibition. P39748. Recombinant FEN1 flap cleavage, fluorescence, 15 min. Potency, µM (top dose mostly 114 µM), for inactives: at the highest dose activity change, negative = inhibition, actives largely listed as inhibitors. 0.35% of 390,000 active. AID 588795; also: % is scaled to controls: 0 for no effect and ±100 for the full control effect; nearly all actives have a fitted effect of over 65% in size
#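 FEN1 at 10 nM, compound pretreatment for 15 min (room temperature), 50 nM final substrate to initiate; endpoint reads at 0 and 15 min; DMSO-only plates used as vehicle background.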
# * marks the source's active call; other numbers are inactive results; u = inconclusive; x = no result shown; [ ] = another dose, or the depositor's remark. Sampled rows, rich in hits. Any-hit rate of the full collection: about 2.4%. Calls follow the shape of the dose curve; as a rule, active = well fitted curve in the direction sought with a large enough effect; inconclusive = small, poorly fitted or top-dose-only effect, or another doubt; inactive = no such curve, though single readings can be large; an effect the other way counts as inactive or inconclusive. Potency is read from the fitted curve at half-maximal effect.
SMILES,Pol eta inh,POLK inh,Pol iota inh,POLB inh,WRN inhibitor,FEN1 inhibitor
O=C1C[C@H](c2ccc3ccccc3c2)N1S(=O)(=O)c1ccccc1[N+](=O)[O-],x,4.5%,-2.6%,x,x,5.6%
CCOc1cc(/C=C2/C(=N)N3N=C(CC)SC3=NC2=O)ccc1OC(=O)c1ccco1,-3.6%,-11.1%,u,-7.7%,u,2.7%
O=C(c1cc(-c2cccc(Cl)c2)on1)N1CCCCCC1,-10.7%,-4.7%,31.5%,3.8%,-33.8%,0.2%
COc1ccc(/C=C2/SC(=O)N(CCC(=O)Nc3ccc(C)cc3)C2=O)cc1OC,x,x,x,-0.7%,x,x
CCCCCOc1ccc(/C=c2\sc3nc(=O)c(-c4ccccc4)nn3c2=O)cc1OC,-2.8%,-18.9%,7.2%,-8.0%,-21.5%,-0.6%
Cc1cc(C(F)(F)F)n(-c2nc(C(=O)N/N=C/c3ccc(F)cc3)cs2)n1,-11.0%,-12.7%,89.1µM*,1.5%,-8.5%,-3.1%
C[n+]1c(/C=C/c2ccc(N)cc2)sc2ccccc21,x,-19.7%,u,x,x,-20.3%
O=C(O)CCCN1C(=O)/C(=C\c2ccccc2OCc2ccccc2)SC1=S,79.4µM*,-14.4%,u,u,u,u
CS(=O)(=O)C1=NSC2=NC(=O)/C(=C\c3ccc(-c4ccccc4)o3)C(=N)N21,x,x,x,23.4%,x,x
COc1ccc(/C=N/NC(=O)c2ccc(=O)[nH]n2)cc1OC,u,u,100µM*,7.94µM*,-3.3%[57.1 µM],-12.4%
Fc1cccc(CSc2nc3ncc(Cl)cc3[nH]2)c1,-21.9%,-9.9%,70.8µM*,35.5µM*,-5.5%[11.6 µM],5.3%
O=C(CSc1nc(=O)n2cc(Cl)ccc2n1)Nc1cccc2ccccc12,u,-43.7%,u,x,-13.3%,0.4%
COc1ccccc1/C=C/c1nc2ccccc2s1,x,-7.4%,-9.5%,x,x,4.6%
COC(=O)c1c(NC(=O)c2ccccc2)sc(C(=O)c2ccccc2)c1C,-5.4%,-9.6%,-10.8%,39.0%,-5.9%,-3.0%
COc1ccc(OC)c2c(C)c(C)[nH]c12,-16.9%,-10.1%,-15.8%,28.2µM*,2.3%,-17.3%
CC1Cc2ccccc2N1S(=O)(=O)c1cccc(C(=O)N2CC(=O)Nc3ccccc32)c1 (configuration not stated),-13.8%,-14.2%,10.7%,39.8µM*,-5.4%,-8.4%
Cc1[nH]nc2c1C(c1ccc(F)cc1)C(C#N)=C(N)O2 (configuration not stated),-5.6%,-3.2%,7.9%,-28.7%,-3.0%,3.4%
CC(=O)Nc1ccccc1C,-14.9%,-18.0%,u,x,3.4%,14.9%
COc1ccccc1-c1nn2c(-c3ccco3)nnc2s1,-10.4%,-14.9%,u,14.1µM*,-16.5%,-30.2%
O=c1cc(CSc2nnc(COc3ccccc3Cl)o2)nc2sccn12,11.2%,-1.0%,-7.6%,35.5µM*,-2.0%,-1.4%
O=C(CSCc1ccc(Cl)cc1)Nc1ccc2c(c1)OCCO2,-11.3%,-16.9%,9.2%,2.2%,-13.2%,-20.7%
NC(N)=Nc1ccc(/C=C2\C=Cc3ccccc32)cc1,x,-10.3%,5.9%,x,x,u
CCOc1ccccc1C1C(C(=O)Nc2ccccc2)=C(C)Nc2c(C(=O)Nc3ccc(F)cc3)cnn21 (configuration not stated),-20.1%,-29.9%,6.6%,-11.6%,x,-6.1%
N[C@@H](Cc1cc(CP(=O)(O)O)cc(-c2ccccc2Cl)c1)C(=O)O,x,21.2µM*,x,x,x,x
O=C(NCCc1ccccc1)c1cc2ncc(Br)cn2n1,u,-13.9%,u,39.8µM*,-23.8%,-0.7%
Cc1ccc2nc(/C(C#N)=C/c3ccc(O)c(O)c3)[nH]c2c1,u,u,u,u,44.7µM*,u
CC1=CC(=C(c2ccc(N)cc2)c2ccc(N)cc2)C=CC1=N,x,3.5%[19.4 µM],-21.1%,x,x,u
COc1ccc(Cl)cc1NC(=O)CCn1nc(C)cc1C,-15.4%,-28.5%,u,31.6µM*,x,-3.1%
